# Screens: PubChem, National Center for Advancing Translational Sciences (NCATS)
# RORg inh: ROR gamma (mouse) transcription inhibition | Drosophila S2 Gal4-RORgamma UAS-luciferase reporter, 20 h | actives 5.4% (n = 310,000) | P51450 | Potency, µM (top dose mostly 53.6 µM), for inactives: top-dose activity change, negative = inhibition, most hits filed as inhibitors; also: % is scaled to controls: 0 for no effect and ±100 for the full control effect; nearly all actives have a fitted effect of over 60% in size
# Target sequence (P51450 whole entry, looked up, the tested form may be a part): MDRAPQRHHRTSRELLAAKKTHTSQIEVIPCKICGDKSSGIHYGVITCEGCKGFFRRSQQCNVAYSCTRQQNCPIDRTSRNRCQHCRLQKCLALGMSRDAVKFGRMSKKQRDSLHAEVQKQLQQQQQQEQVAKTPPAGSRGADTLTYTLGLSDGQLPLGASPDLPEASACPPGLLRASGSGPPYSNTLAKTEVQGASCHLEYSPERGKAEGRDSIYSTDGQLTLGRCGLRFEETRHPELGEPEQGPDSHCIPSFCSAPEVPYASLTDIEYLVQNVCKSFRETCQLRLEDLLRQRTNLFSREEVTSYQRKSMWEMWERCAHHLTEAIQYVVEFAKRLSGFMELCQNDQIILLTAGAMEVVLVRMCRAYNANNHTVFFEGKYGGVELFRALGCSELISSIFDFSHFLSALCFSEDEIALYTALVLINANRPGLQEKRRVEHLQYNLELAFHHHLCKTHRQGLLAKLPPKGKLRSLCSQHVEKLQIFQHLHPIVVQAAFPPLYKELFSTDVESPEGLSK
#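 Luciferase reporter read in Schneider cells carrying Gal4-RORγ (mouse) and UAS-Photinus luciferase; cells given compound 1 h before 700 uM copper sulfate induction, then incubated 20 h at ambient temperature.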
# MCF10A rerep: DNA re-replication induction in MCF 10a cells; MCF 10A DNA re-replication, Hoechst nuclear intensity, 48 h; Potency, µM (titrated, usually from 46.1 µM), inactives show at the highest dose activity, positive = re-replication, most hits filed as activators; actives 2.9% (n = 350,000); AID 624296; also: % of control where 0% means no effect; nearly all actives have a fitted effect of over 50% in size
# SW480 rerep: inducers of DNA re-replication in SW480 colon cancer cells | AID 624297 | SW480 DNA re-replication, Hoechst DNA content imaging, 48 h | actives 1.8% (n = 340,000) | Potency, µM (doses to about 46.1 µM), without a hit: top-dose re-replication activation, hits mostly activators; also: % of control where 0% means no effect; nearly all actives have a fitted effect of over 55% in size
#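 Quantitative HTS format with DMSO vehicle controls; 48 hr drug incubation at 37 C, then 40 min Hoechst staining and scanning imager measurement at 405 nm excitation.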
# VP16 counter: counter-screen for ROR gamma inhibitors: Gal4-VP16 reporter. Drosophila S2 Gal4-VP16 UAS-luciferase, luminescence, 20 h. Potency, µM (series often up to 53.6 µM), for the others: at the highest dose activity, negative = inhibition, actives largely listed as inhibitors. actives 3.5% (n = 310,000);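 also: Gal4-VP16 expression switched on by copper sulfate through the metallothionein promoter; % is scaled to controls: 0 for no effect and ±100 for the full control effect; nearly all actives have a fitted effect of over 50% in size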
# ELG1 DNA repair: blocks ELG1-dependent DNA repair in HEK293T cells. HEK293T ELG1-luciferase reporter, luminescence, 16 h; DNA damage induced by 5-fluorouridine. Potency, µM (series often up to 46.1 µM), for inactives: top-dose activity change, negative = inhibition, hits mostly inhibitors. actives 2.3% (n = 330,000). AID 504467; also: % is scaled to controls: 0 for no effect and ±100 for the full control effect; nearly all actives have a fitted effect of over 55% in size
#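 Reporter activity after DNA damage by 5-fluorouridine is monitored. Compound-treated cells incubate 16 hr at 37 °C, then ONE-Glo is added for 30 min before luminescence reading.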
# * = called active by the depositor; ? = inconclusive; . = not tested or not shown; [ ] = remark or other dose. This is a sample that favours compounds with a hit; in the whole collection about 10% have one here. Calls follow the shape of the dose curve; as a rule, active = well fitted curve in the direction sought with a large enough effect; inconclusive = small, poorly fitted or top-dose-only effect, or another doubt; inactive = no such curve, though single readings can be large; an effect the other way counts as inactive or inconclusive. Potency is read from the fitted curve at half-maximal effect.
SMILES,RORg inh,MCF10A rerep,SW480 rerep,VP16 counter,ELG1 DNA repair
Cc1ccc(-n2cnc3c(sc4nccc(N(C)C)c43)c2=O)cc1,24%,10%,-7%,-1%,10µM*
CSc1ncccc1C(=O)Nc1nc2ccc(Oc3ccccc3)cc2s1,10µM*,?,-75%,?,?
CCc1cccc(CC)c1NC(=S)Nc1ccccc1,13µM*,-5%,-9%,?,-4%
COc1ccc(OC)c(NC(=S)Nc2ccccc2)c1,?,-11%,2%,20µM*,7%
CCOC(=O)C1CCN(C(=O)C2c3ccccc3C(=O)N(C)C2c2ccc(OC)cc2)CC1 (configuration not stated),40%[0.365 µM],6%,-12%,.,-21%
Cn1c(=O)[nH]c(=O)c2c1nc(N1CCOCC1)n2CCSc1nc2ccccc2[nH]1,4%,-4%,1%,-15%,11%
Cc1ccccc1C(=O)NC(C(=O)Nc1nc2c(s1)CCCC2)C(C)C (configuration not stated),?,?,4%,20µM*,21µM*
Cc1ccc2oc(Nc3nc(-c4ccccc4)cc(=O)[nH]3)nc2c1,2.8µM*,21µM*,?,-14%,?
Cc1cnc(SCCc2ccncc2)nc1C,13µM*,.,.,?,4%
COc1ccc(-c2cc(C(=O)NCC(c3ccccc3)N(C)C)c3ccccc3n2)cc1OC (configuration not stated),-29%,18µM*,18µM*,14%,-19%
COc1ccccc1N(CC(O)Cn1ccnc1C)S(=O)(=O)c1ccccc1 (configuration not stated),20%,-13%,-15%,8%,-6%
CCOC(=O)c1c(C)[nH]c(C)c1C(=O)COC(=O)CCc1ccccc1,.,-2%,-33%,.,?
COc1ccccc1-c1cn[nH]c1-c1ccc(OCC(=O)NN)cc1O,40%,-1%,0%,-4%,19%
CCn1cnc2cc(NCc3ccc(Cl)cc3)ccc21,-25%,10%,0%,-6%,?
COC(=O)c1cccc(NC(=S)NCCC2=CCCCC2)c1,3.2µM*,4%,0%[9.22 µM],?,?
S=C(Nc1ccc(Cl)cc1)c1nc2ccccc2s1,0.32µM*,?,1%,1.4µM*,?
CCOc1ccc(NC(=O)CCC(=O)NNC(=O)c2ccc(Br)o2)cc1,-4%,-2%,-6%,5%,-1%
CC(=O)c1cccc(NC(=S)NCc2ccccc2)c1,?,-4%,-10%[9.22 µM],12%,-4%
CCN1/C(=C/C=C/c2oc3ccc(-c4ccccc4)cc3[n+]2CC)Oc2ccc(-c3ccccc3)cc21,13µM*,-9%,?,0.35µM*,12µM*
CN(C)c1ccc(/C=N/NC(=O)c2nnn(-c3nonc3N)c2CN(C)c2ccccc2)cc1,-41%,12µM*,9.2µM*,-10%,?
Cc1ccc(NC(=O)CSc2n[nH]c(-c3ccccn3)n2)cc1,4.5µM*,?,5.2µM*,5.6µM*,?
CC1(C)CC2(CC(c3ccccc3)c3ccc(O)cc3O2)NC(=S)N1 (configuration not stated),11µM*,1%,2%,-9%,3%
Cc1nc2ccn(Cc3ccccc3)c(=O)c2cc1C(=O)N1CCN(c2ccc(F)cc2)CC1,19%,11%,-2%,-1%,6.5µM*
COc1ccc(Nc2cccccc2=O)cc1,0%,-183%[0.0737 µM],-6%,15%,?
O=C(O)c1ccccc1-n1ncc2c1/C(=C/c1ccc(Cl)cc1)CC2,28%,.,.,-4%,-1%
SMILES,RORg inh,MCF10A rerep,SW480 rerep,VP16 counter,ELG1 DNA repair
C/C(=N\O)C(C)(C)Nc1cccc(Br)c1,14%,-2%,0%,2%,12µM*
O=C(CCCn1cncn1)N1CCCC(N2CCN(c3ccc(F)cc3)CC2)C1 (configuration not stated),-6%,-2%,1%,0%,16%
COc1ccc(CC2=CC(=O)c3ccccc3C2=O)cc1,7.1µM*,?,0%,10µM*,?
CC#C[C@@]1(O)CC[C@H]2[C@@H]3CCC4=CC(=O)CCC4=C3[C@H](c3ccc(N(C)C)cc3)C[C@]21C,6%[16.9 µM],.,.,-10%[17 µM],.
Cc1ccc(CNS(=O)(=O)/C=C/c2ccc3c(c2)OCO3)cc1,45%,2%,-5%,-3%,11%
C=C(C)COc1ccc(-c2[nH]ncc2Oc2ccccc2OCC)c(O)c1,-7%,16µM*,?,-9%,-28%
Cc1cccc(/C=N/NC(=O)c2ccc(Br)cc2)c1,18µM*,?,-2%,-20%,?
CN(C(=O)c1ccc(NC(=O)Cc2ccc(NC(=O)C3CCCN(C(=O)CCc4ccccc4)C3)cc2)cc1)C1CC1 (configuration not stated),.,-6%,8%,.,2%
FC(F)(F)c1ccc(-c2nc(=S)[nH][nH]2)cc1,2.5µM*,0%,-3%,-13%,?
CCCCn1cnc2cc(C)c(C)cc21,4µM*,-12%,-4%,?,5%
NCCCn1cnc2ccccc21,8%,0.58µM*,-4%,2%,9%
Cc1onc(-c2ccccc2)c1C(=O)Oc1cccnc1,7.9µM*,3%,3%,-6%,11%
CCN(CC)S(=O)(=O)c1cc([N+](=O)[O-])ccc1NNC(=O)Nc1ccccc1OC,17%,29%,2%,20%,19%
CCn1nc(C)cc1C(=O)N1CCCC(N2CCN(Cc3ccc4c(c3)OCO4)CC2)C1 (configuration not stated),-7%,6%,?,-7%,2%
CCc1ccc2c(c1)C(=O)CCC2,.,-4%,-10%,.,.
C/C(=N\NC(=O)c1ccc(-c2ccccc2)cc1)C1C(=O)c2ccccc2C1=O,?,?,5%,12%,?
CCC(=O)N1c2ccc(S(=O)(=O)CCC(=O)Nc3ccc(OC)cc3OC)cc2CC1C (configuration not stated),1%,3%,-34%,5%,6%
O=C(Cn1c(=O)oc2ccccc21)NCC1COc2ccccc2O1 (configuration not stated),?,6%,-2%,-6%,0%
O=S1(=O)[C@H]2C[C@@H]3CC[C@]2(CN1Cc1cccc(F)c1)O3,0%,-6%,-3%,-3%,10%
CCCN(Cc1ccccc1)C(=S)Nc1cccc(C)c1C,?,-4%,-2%,-5%,-3%
C/C(=N\NC(=O)c1ccc(Br)cc1)C1C(=O)c2ccccc2C1=O,4µM*,?,-6%,3.5µM*,-2%
CCCCN(C(=O)c1ccccc1OCc1ccc(F)cc1)c1c(N)n(CC(C)C)c(=O)[nH]c1=O,-16%,-3%,?,-14%,-4%
Cc1ccc(Cc2c(C)nc3nc(SCC(=O)NCc4ccco4)nn3c2C)cc1,23%,6.5µM*,?,-1%,14%
